Measured values from PubChem BioAssay (NCI).
The panel holds about 83,000 compounds, 20% with a hit somewhere; the sample as a whole holds those more often.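 How to read the values: 0–100, growth inhibition (40 = 60% inhibited); 0, no net growth; -100 to 0, cell death (-40 = 40% of starting cells died; -100 = all dead).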 Activity calls are given as the source filed them. How the source made its calls: active means growth percent below 10; inactive means the rest.

Legend:
Test in all cases: NCI-60 one-dose screen, 48 h (100 = growth as untreated, 0 = no growth, -100 = all killed)
Conditions in all cases: 10 µM
[1] = system: SR leukemia
[2] = system: RPMI-8226 leukemia
[3] = system: OVCAR-8 ovarian
[4] = system: OVCAR-5 ovarian
[5] = system: OVCAR-4 ovarian
[6] = system: SK-OV-3 ovarian
[7] = system: IGROV1 ovarian
[8] = system: OVCAR-3 ovarian
[9] = system: HS 578T breast
[10] = system: NCI/ADR-RES ovarian
[11] = system: T-47D breast
[12] = system: MDA-MB-435 melanoma
[13] = system: SW-620 colon
[14] = system: MCF7 breast
[15] = system: HCT-116 colon
[16] = system: HCC-2998 colon
[17] = system: KM12 colon
[18] = system: BT-549 breast

Measured: growth

CC(=O)OC/C=C(/C)C[P+](c1ccccc1)(c1ccccc1)c1ccccc1
active: [2] 0.0221%
inactive: [1] 64.9% | [3] 35% | [4] 81.4% | [5] 85.8% | [6] 94.7% | [7] 83.5% | [8] 62.9% | [9] 87.9% | [10] 90.3% | [11] 14.4% | [12] 53.3% | [13] 53.6% | [14] 33.3% | [15] 26% | [16] 80.4% | [17] 33.3%

CCN(CC)CCOc1cccc2c1C(=O)c1ccccc1C2=O
inactive: [1] 88.4% | [2] 86% | [3] 85.7% | [4] 102% | [5] 86.7% | [6] 82.2% | [7] 102% | [8] 102% | [9] 90% | [10] 92.5% | [11] 107% | [12] 100% | [13] 87.6% | [14] 92.1% | [15] 70.4% | [17] 98%

O=C(Nc1cccc2c1CCCC2)c1cc2ccccc2cc1O
active: [2] 8.51%
inactive: [1] 18% | [3] 55.9% | [4] 103% | [5] 56.8% | [6] 37% | [8] 28.2% | [9] 47.5% | [10] 11.7% | [11] 32.4% | [18] 27.4% | [12] 41.8% | [13] 51.4% | [14] 62.6% | [16] 59.1%

COc1cc(NC(=O)Nc2cnc(Nc3ccc(N4CCOCC4)cc3)nc2Oc2cccc(OC)c2)cc(OC)c1
active: [3] -10.8%
inactive: [1] 46.1% | [2] 53.3% | [4] 96.5% | [5] 13.7% | [6] 42.2% | [8] 41.7% | [9] 23.2% | [10] 61% | [11] 49.6% | [18] 28.8% | [12] 51.6% | [13] 72.6% | [14] 50.6% | [15] 32.4% | [16] 45.4% | [17] 53.3%

Cc1ccc(C)c(COc2cc(NC(=O)c3ccc4c(c3)OCO4)ccc2N(C)S(C)(=O)=O)c1
active: [6] -21% | [8] -20.6% | [9] -32.9% | [10] -5.26% | [11] 8.82% | [12] -15% | [15] -34.1% | [16] -41.5% | [17] -10.9%
inactive: [1] 13.2% | [2] 24.9% | [3] 24.9% | [4] 30.7% | [5] 29.7% | [18] 27.5% | [13] 28.7% | [14] 11.1%

CCOc1ccccc1/C=N\N=C\c1ccccc1O
inactive: [1] 80.6% | [2] 100% | [3] 107% | [4] 120% | [5] 112% | [6] 95.7% | [8] 88.9% | [9] 110% | [10] 99.9% | [11] 78.5% | [18] 84.2% | [12] 107% | [13] 105% | [14] 84.2% | [15] 98.8% | [16] 102% | [17] 95.3%

Cc1cc(=O)n2nnc3cc(Cl)c(Cl)cc3n12
inactive: [1] 70.5% | [2] 97.4% | [3] 106% | [4] 107% | [5] 92.1% | [6] 85.2% | [8] 77.8% | [9] 122% | [10] 101% | [11] 76.3% | [18] 114% | [12] 103% | [13] 23.4% | [14] 96.3% | [15] 91.8% | [16] 108% | [17] 109%

CCCc1nc(C(C)(C)O)c(C(=O)O)n1Cc1ccc(-c2ccccc2-c2nn[nH]n2)cc1
inactive: [1] 85.9% | [2] 104% | [3] 91.7% | [4] 104% | [5] 100% | [6] 106% | [8] 117% | [9] 102% | [10] 105% | [11] 82.1% | [18] 103% | [12] 106% | [13] 98.6% | [14] 98.9% | [15] 106% | [16] 110% | [17] 120%

COc1ccc(C(=O)N2C=Cc3ccccc3C2C#N)cc1 (configuration not stated)
inactive: [1] 88.8% | [2] 94.9% | [3] 100% | [4] 102% | [5] 102% | [6] 97.5% | [8] 105% | [9] 96.9% | [10] 95.6% | [11] 90.8% | [18] 103% | [12] 72.3% | [13] 99% | [14] 96.4% | [15] 115% | [17] 89.6%

COc1ccc(C(=O)COc2cccc(/C=C3\Cc4ccccc4C3=O)c2)cc1
inactive: [1] 56.7% | [2] 57.9% | [3] 91.7% | [4] 88.5% | [5] 76.8% | [6] 95.8% | [8] 97.2% | [9] 86.9% | [10] 74.4% | [11] 73.8% | [18] 74.5% | [12] 58.8% | [13] 89.5% | [14] 65.9% | [15] 84.4% | [16] 92.9%

C=CCNCCN1C(=O)c2ccc3c4c(ccc(c24)C1=O)C(=O)N(CCNCC=C)C3=O
active: [1] -8.69% | [3] -24% | [4] -52% | [5] -97.5% | [6] -38.6% | [8] -22.5% | [9] 1.35% | [10] -12.9% | [11] -51.5% | [12] -85.2% | [13] -50.3% | [14] -60.1% | [15] -23% | [16] -81.2%
inactive: [2] 13.5% | [18] 21.8%

COc1cc(Cc2cc(-c3ccccc3)n[nH]c2=O)cc(OC)c1OC
inactive: [1] 25% | [2] 53.5% | [3] 75.2% | [4] 93.1% | [5] 70.1% | [6] 71.2% | [8] 47.2% | [9] 68.2% | [10] 28.8% | [11] 40.5% | [18] 54.1% | [12] 11% | [13] 33% | [14] 34.9% | [15] 16.3% | [17] 48.8%

Cc1cc(CC(C)CC(C)(C)C)n(O)c(=O)c1 (configuration not stated) (tested in a mixture with another compound)
inactive: [2] 39.8% | [3] 20% | [4] 41.4% | [5] 22.4% | [6] 57.6% | [8] 24.2% | [9] 62.8% | [11] 28.1% | [18] 29.4% | [12] 22.2% | [13] 34.4% | [14] 17.5% | [15] 22.9% | [16] 57.5% | [17] 27.4%
active: [1] 2.72% | [10] 0.595%

CN(C)c1ccc(/C=N/NC(=O)c2ccccc2Nc2cccc(C(F)(F)F)c2)cc1
inactive: [1] 85% | [2] 76.8% | [3] 99.6% | [4] 88.4% | [5] 76.1% | [6] 100% | [8] 87.7% | [9] 83.5% | [10] 93% | [11] 75.6% | [18] 79.1% | [12] 92.3% | [13] 93.6% | [14] 92.5% | [15] 75.1% | [16] 116%

COc1cc(-c2nn(-c3ccc(NC(=O)NCCCNC(=O)c4ccccc4)cc3)cc2-c2ccncc2)ccc1Cl
active: [2] -3.49% | [12] 2.49% | [15] 9.58%
inactive: [1] 20.2% | [3] 20.6% | [4] 53% | [5] 44.4% | [6] 23.8% | [8] 20.6% | [9] 40% | [10] 69.4% | [11] 67.5% | [18] 22.8% | [13] 33.3% | [14] 12.8% | [16] 32% | [17] 20%

CNC(=O)c1cn(C2CC2)c2cc(N3CCN(C(=O)c4cc(OC)c(OC)c(OC)c4)CC3)c(F)cc2c1=O
inactive: [1] 92.2% | [2] 97.6% | [3] 100% | [4] 96% | [5] 98.6% | [6] 103% | [8] 106% | [9] 101% | [10] 96.7% | [11] 79% | [18] 112% | [12] 108% | [13] 103% | [14] 94.3% | [15] 103% | [16] 113% | [17] 102%

O=C(COc1cccc(/C=C2\CSc3ccc(Cl)cc3C2=O)c1)c1ccc(Cl)cc1
inactive: [3] 66.9% | [4] 86.7% | [5] 75% | [6] 86.2% | [8] 90.3% | [9] 93% | [10] 72.8% | [11] 45.2% | [18] 20.2% | [12] 87.7% | [15] 42% | [16] 32.9%
active: [1] -3.18% | [2] -25.1% | [13] -71.6% | [14] -35.1%

O=C(O)c1ccc(-n2cc(CNc3ccc(Cl)cc3)c(-c3ccccc3)n2)cc1
inactive: [1] 69.1% | [2] 89.1% | [3] 98.9% | [4] 103% | [5] 88.3% | [6] 107% | [8] 98.6% | [9] 85% | [10] 91.6% | [11] 89.4% | [18] 90.2% | [12] 91.9% | [13] 92.6% | [14] 87.4% | [15] 85.9% | [16] 113% | [17] 87.8%
